Assay results reported in PubChem BioAssay AID1454 (National Center for Advancing Translational Sciences (NCATS), 2008).
In all, about 130,000 compounds went through this assay and about 550 (0.42%) were called active. Not shown: some 4% with an inconclusive outcome. This is one part of a sample in which actives are shown more often than they occur. Unmarked numbers belong to inactive results. The call rests on the fitted dose curve; in most records, active means well fitted inhibition curve with a large enough effect; inconclusive means small, poorly fitted or top-dose-only effect, or effect the other way; inactive means flat fitted curve, though single readings scatter.

Assay: qHTS Assay for Inhibitors of the ERK Signaling Pathway using a Homogeneous Screening Assay; Stimulation with EGF; further: nearly all actives have a fitted effect of over 55% in size;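 on activity change, negative = inhibition: plate controls were stimulated vehicle wells for no effect and unstimulated vehicle basal for full effect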
Settings: HEK293-V1b, EGF-stimulated phospho-ERK AlphaScreen; series mostly up to 11.5 µM; activity change, negative = inhibition: at the top concentration
How it was run: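 Cell line HEK293 (stable V1b), low serum overnight. Pretreatment: compound 30 min, 37C. EGF 25 nM, 5 min. Detection: SureFire AlphaScreen, 5 h RT. AC50 via standard Hill equation.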
Potency means the concentration at half of the fitted maximal effect.

SMILES | activity change, negative = inhibition | Potency
Cc1ccc(OCC(=O)Nc2nnc(-c3ccco3)s2)cc1 | 3.26% [at 57.5 µM] | –
CC(=O)N(OCc1ccc(OC(C)C)c(Cl)c1)C(C)=O | 3.04% [at 57.5 µM] | –
COc1ccc(N=Nc2ccc(O)c(P(=O)(c3ccccc3)c3ccccc3)c2)cc1 | -14.3% [at 57.5 µM] | –
CCOCCCNC(=O)C(NC(=O)Cc1c[nH]c2ccccc12)c1ccc(OC)cc1 (centres undefined) | -5% | –
CCOc1ccc(/C=C(/NC(=O)c2ccccc2)C(=O)NCCC(=O)O)cc1 | -5.71% | –
Cc1cc(=O)[nH]c(S)c1C#N | -5.86% [at 57.5 µM] | –
Cc1cc(=O)oc2c(C(=O)c3ccccc3)c(OCC(N)=O)ccc12 | 1.12% [at 57.5 µM] | –
N#C/C(=C\N1CCOCC1)S(=O)(=O)c1ccc(Cl)cc1 | -6.91% [at 57.5 µM] | –
CCN(CC)CCCN=Cc1c(O)n(-c2ccc(C)cc2)c(=O)c2ccccc12 | -15.5% [at 57.5 µM] | –
COc1ccc(OCC(O)CNCCNc2nccc(C(F)(F)F)n2)cc1 (centres undefined) | 2.31% [at 57.5 µM] | –
O=C(NCc1ccco1)C(=O)c1cn(CC(=O)N2CCCCCC2)c2ccccc12 | -3.82% | –
CCC(C)N1C(=S)SC(C)(C)C1N(O)C(=O)NC1CCCCC1 (centres undefined) | -10.1% [at 57.5 µM] | –
O=C(CC(=O)N/N=C\c1ccc(F)cc1)NCCc1ccccc1 | -8.99% | –
Oc1ccc(N=Cc2c(O)ccc3ccccc23)cc1 | -7% [at 57.5 µM] | –
Cc1ccnc(NC(=O)c2ccc(Cl)c([N+](=O)[O-])c2)c1 | -6.64% | –
Brc1ccc(Nc2c3c(nc4ncnn24)CCC3)cc1 | – | 25.1 µM (active)
CC1=NNC(=O)C1CCC(=O)N/N=C(\C)c1ccc(Cl)cc1 (centres undefined) | -12.6% [at 57.5 µM] | –

SMILES | activity change, negative = inhibition | Potency
O=C(NC1(C(F)(F)F)NC(=O)N(C2CCCCC2)C1=O)c1ccco1 (centres undefined) | -9.23% | –
COc1ccc(Cc2nnc(NC(=O)c3cc(OC)c(OC)c(OC)c3)s2)cc1OC | 1.01% | –
Oc1ccc2ccccc2c1C=Nc1ccccc1 | 10.2% [at 57.5 µM] | –
O=C(CCNc1n[nH]c(=O)[nH]c1=O)N/N=C\c1ccc(Br)cc1 | 4.1% [at 57.5 µM] | –
Cc1cc(C)c2c(NC(=O)C3CC3)nn(C)c2n1 | 0.186% | –
NS(=O)(=O)c1ccc(CCNC(=O)c2ccc(Cl)cc2[N+](=O)[O-])cc1 | -7.68% | –
O=C(COc1ccc(Cl)cc1[N+](=O)[O-])N1CCCCC1 | -19.8% | –
Cc1ccc(C(=O)Nc2nc(N)n(-c3ccccc3)n2)cc1 | 3.9% [at 57.5 µM] | –
Cc1cc(C)nc(S/C=C/C(=O)c2ccccc2)n1 | – | 22.4 µM (active)
CN(C)c1cc2c(Nc3ccc4c(cnn4Cc4ccccc4)c3)ncnc2cn1 | – | 2.82 µM (active)
O=C(Cc1ccc(F)cc1)N1CCN=C1SCc1cccc([N+](=O)[O-])c1 | -1.53% | –
CN(Cc1cc2cc(F)ccc2[nH]1)Cc1nc(-c2cnccn2)no1 | -6.42% | –
CN(C)c1ccc(/C=N/NC(=O)C(O)c2ccc(Br)cc2)cc1 (centres undefined) | 13.4% | –
O=C(O)c1n[nH]nc1-c1ccccc1 | -3% | –
CC(C)C1Nc2c(C(=O)O)cccc2C(Nc2ccccc2C(=O)O)C1(C)C (centres undefined) | 1.59% | –
Cc1cc(OCCCC(=O)NCCN2C(=O)S/C(=C\c3cccnc3)C2=O)ccc1Cl | 5.87% | –
CCN1CCN(C(=O)c2ccc(CN(c3ccc(C)c(C)c3)S(C)(=O)=O)cc2)CC1 | -11.4% | –
